Assay results reported in PubChem BioAssay AID624330 (Southern Research Specialized Biocontainment Screening …, 2012).
About 2,100 (0.62%) of roughly 340,000 compounds were called active.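 How the source made its calls: active means first-screen hits whose inhibition reached a set limit at any dose in the follow-up dose series; inconclusive means inhibition above the set first-screen limit but never retested; inactive means the rest.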 The list is a sample of the results. Results with a measured potency or affinity are listed apart.

The compounds below were run against Rac GTPase-activating protein 1 (Homo sapiens) (UniProt Q9H0H5) (assay: MgcRacGAP GTPase-activating activity inhibitors, confirmation, biochemical, ADP Hunter fluorescence, primary and confirmatory (AID 624330;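 further: fluorescence reports GDP produced by GAP-driven GTP hydrolysis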)). Settings: MgcRacGAP-stimulated Rac1 GTP hydrolysis, at 30 µM, stronger effect = higher value, GST-tagged Rac1 F28L mutant substrate.
Chain of Rac GTPase-activating protein 1 (Homo sapiens) (Q9H0H5 whole entry, looked up): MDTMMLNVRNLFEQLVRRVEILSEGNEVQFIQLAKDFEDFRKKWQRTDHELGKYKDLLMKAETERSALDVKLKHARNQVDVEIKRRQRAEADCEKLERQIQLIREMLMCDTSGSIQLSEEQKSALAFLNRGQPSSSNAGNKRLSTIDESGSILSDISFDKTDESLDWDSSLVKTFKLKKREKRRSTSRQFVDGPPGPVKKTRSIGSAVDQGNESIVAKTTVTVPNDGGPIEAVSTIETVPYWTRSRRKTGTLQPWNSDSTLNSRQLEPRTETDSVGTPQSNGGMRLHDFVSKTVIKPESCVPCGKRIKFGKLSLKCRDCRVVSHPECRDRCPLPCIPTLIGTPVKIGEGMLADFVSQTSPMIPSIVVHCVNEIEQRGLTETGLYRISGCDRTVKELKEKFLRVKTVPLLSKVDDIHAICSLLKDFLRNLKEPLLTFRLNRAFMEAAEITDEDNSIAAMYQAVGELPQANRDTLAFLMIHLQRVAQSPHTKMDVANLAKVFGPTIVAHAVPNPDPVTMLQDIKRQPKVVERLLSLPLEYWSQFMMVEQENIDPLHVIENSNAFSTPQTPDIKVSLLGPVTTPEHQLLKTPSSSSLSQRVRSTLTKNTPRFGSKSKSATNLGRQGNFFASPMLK

inhibition, inactive:
O=C(Nc1ccc(C(=O)N2CCCCC2)cc1)c1ccc([N+](=O)[O-])cc1 1.12%
Cc1ccccc1-c1cc(C(=O)O)nn1CC1CC(c2cccc([N+](=O)[O-])c2)=NO1 (stereo not drawn) 4.15%
COc1ccc(CCNC(=O)c2cc(C3CC3)nc3c2cnn3C(C)C)cc1 1.51%
O=C(Nn1cnnc1)c1ccc(OC(F)(F)C(F)C(F)(F)F)cc1 (stereo not drawn) 7.79%
CCCNC(=S)NNC(=O)c1cc(-c2cccnc2)nc2ccccc12 0.84%
CS(=O)(=O)c1cccc(C(=O)Nc2cccc(S(=O)(=O)N3CCCC3)c2)c1 3.17%
CC(=O)N1CCN(C(=O)c2ccc(NS(=O)(=O)c3ccc4c(c3)OCCO4)cc2)CC1 5.18%
O=C(CSc1ccc2ccccc2n1)N/N=C/c1ccccc1O 4.3%
COc1ccccc1/C=N/NC(=O)CSc1ccc2ccccc2n1 17.4%
O=C(CNC(=O)c1ccc(Cl)cc1Cl)NCc1ccccn1 -0.06%
CC1CCN(S(=O)(=O)c2ccc3ccccc3c2)CC1 1.45%
CC1CCN(S(=O)(=O)c2ccc3[nH]c(=O)[nH]c3c2)CC1 6.82%
Cc1ccc2c(c1)N(C(C)C(=O)NCc1ccc3c(c1)OCO3)C(=O)CO2 (stereo not drawn) 11.4%
Cc1ccc(C(=O)COC(=O)c2nc3nccc(C)n3n2)c(C)c1 5.3%
NC(=O)c1cc2ccncc2c2ccccc12 8.91%
CC1NC(C)(C)Cc2c1ccc1ccccc21 (stereo not drawn) 2.36%
CC1CC2(CCCCC2)Nc2ccc3ccccc3c21 (stereo not drawn) 12.5%
Cc1cccc(OCC(=O)NNC(=O)C2CCN(c3ncnc4sc(C)c(C)c34)CC2)c1 12.2%
CNc1nc(Nc2ccc(C(C)=O)cc2)nc(OC(C(F)(F)F)C(F)(F)F)n1 8.39%
COc1ccc(Nc2nc(OC)nc(OC)n2)cc1 14.1%
CCCC(C)NC(=O)CN1C(=O)c2cccc3cccc1c23 (stereo not drawn) 7.54%
CN(CCc1ccccn1)Cc1ccc(Cl)cc1Cl 19.1%
CN(CCc1ccccn1)Cc1ccc(Cl)c(Cl)c1 27.1%
COc1ccc(CN(C)Cc2ccccc2)c(OC)c1OC 4.85%
COc1ccc(CCN(C)Cc2ccc(OC)c(OCc3ccccc3)c2)cc1OC 18.3%
CN(CCc1ccccn1)Cc1ccc(Cl)cc1 24%
CCc1ccc(CN(C)CCc2ccccn2)cc1 13.2%
Cc1cccc(CN(C)CCc2ccccn2)c1 9.5%
Cc1ccc(CN(C)CCc2ccccn2)cc1 13%
CC(C)=CCCC(C)=CCN1C(=O)CN(C)C1=O 4.98%
CC(=O)c1cccc(NC(=O)C(C)OC(=O)CCC2CCCCC2)c1 (stereo not drawn) 1.73%
O=[N+]([O-])c1cccc(/C=N/n2cnnc2)c1O 4.49%
Cc1onc(-c2ccccc2Cl)c1C(=O)NCCCN1CCOCC1 12%
NS(=O)(=O)c1ccc(N/N=C/c2cn(-c3ccccc3)nc2-c2cccs2)cc1 2.12%
CCN(CCCCCCN)c1ccc2c(=O)[nH][nH]c(=O)c2c1 3.58%
Cc1ccc(-n2ncc3c(NNC(=O)c4ccco4)ncnc32)c(C)c1 7.64%
CCc1ccc(C2=NN(CCC(=O)NCC3CCCO3)C(=O)CC2)cc1 (stereo not drawn) 11.8%
CCNC(=S)N(CCc1c(C)[nH]c2ccc(OC)cc12)Cc1cccnc1 12.7%
O=C(NC1CCCCC1)c1sc(=S)n2c1[nH]c(=O)c1ccccc12 10.6%
O=C(NCc1ccccc1)c1ccc2c(=O)[nH]c3c(C(=O)NCC4CCCO4)sc(=S)n3c2c1 (stereo not drawn) 16.2%
Cc1ccccc1Cn1nc(C)c(NC(=O)c2cc(CC(C)C)on2)c1C 9.15%
COc1ccc(NC(=O)c2c(NC(=O)CNCc3ccco3)sc3c2CCC3)cc1 15.6%
COC(=O)c1c(NC(=O)c2ccco2)sc2c1CCC2 15.8%
CC(Sc1nncn1C)C(=O)Nc1nnc(C(C)C)s1 (stereo not drawn) -0.22%
CC(=O)CSc1nnc(NC(=O)CCc2ccccc2)s1 2.89%
CCNC(=S)NNC(=O)c1cc(Br)cs1 11.2%
CCCCn1c(N)c(N(Cc2ccccc2OC)C(=O)C(C)Oc2ccc(F)cc2)c(=O)[nH]c1=O (stereo not drawn) 6.07%
C=CCSc1nnc(NC(=O)CSc2nc(CCC)cc(=O)[nH]2)s1 12.2%
COc1cc(NC(=O)CN2C(=O)NC(C)(CCC(C)C)C2=O)cc(OC)c1 (stereo not drawn) -1.63%
COC(=O)c1[nH]c2ccccc2c1NC(=O)c1c(F)cccc1F -14.4%
COC(=O)c1[nH]c2cc(OC)c(OC)cc2c1NC(=O)c1cccc(OC)c1 10.8%
CCOC(=O)c1[nH]c2ccccc2c1NC(C)=O 2.46%
C=CCOC(=O)Nc1c(C(=O)OC)[nH]c2ccccc12 13.1%
CCOC(=O)Nc1c(C(=O)OC)[nH]c2cc(OC)ccc12 8.73%
COC(=O)c1[nH]c2ccc(C)cc2c1NC(=O)Oc1ccccc1 84.7%
C=CCOC(=O)Nc1c(C(=O)OC)[nH]c2ccc(Cl)cc12 0.34%
CCOC(=O)c1[nH]c2ccccc2c1NC(=O)CC -0.8%
N#Cc1c(/N=C/c2cc(Br)cs2)sc2c1CCC2 14.5%
NC(=O)C[C@@H]1NC(=O)[C@H](CCC(=O)O)NC(=O)c2cc([N+](=O)[O-])cc(I)c2OCC[C@@H](C(N)=O)NC1=O 6.13%
CC1CCN(C(=O)CSc2nnc(-c3cccnc3)o2)CC1 7.43%
Cc1cc(C)nc(NC(=NCCc2c[nH]c3ccccc23)NC(=O)Nc2cccc([N+](=O)[O-])c2)n1 8.14%
Cc1ccc(-c2[nH]ncc2/C=C(\C#N)C(=O)NC2CCCCC2)cc1 6.42%
Cc1cc(C)c(C(=O)N2CCCC(C(=O)c3cc(F)ccc3F)C2)o1 (stereo not drawn) 5.58%
CCOC(=O)c1[nH]c2ccc(F)cc2c1NC(=O)c1ccccc1C(=O)O 66%
CCOC(=O)c1[nH]c2ccc(OC)cc2c1NC(=O)c1cccc(OC)c1 5.01%
CCc1ccc(CN(C)C(=O)c2cc(COc3ccc(OC)cc3Cl)on2)nc1 10.7%
c1ccc2nc(-c3nccs3)ccc2c1 1.49%
Oc1ccc(-c2nccc(-c3cccs3)n2)cc1 9.71%
COc1cc(CCCN2CCNC[C@@H]2C(C)O)cc(OC)c1OC (stereo partly drawn) 3.02%
COc1ccc(N2CCN(C(=O)CCCn3c(=O)[nH]c4cc(Cl)ccc4c3=O)CC2)cc1 12.7%
Cc1nnc(SCc2ccc(Cl)c(Cl)c2)s1 5.65%
CCc1noc(C)c1C(=O)NNC(=O)c1ccc(Br)cc1 5.66%
CCOC(=O)/C(C#N)=C/c1ccc(OC)c(OC)c1 5.15%
CCOC(=O)/C(C#N)=C\c1ccc(OC)c(OC)c1 8.76%
COCCNC(=O)/C(C#N)=C/c1ccc2c(c1)OCO2 0.46%
COc1cc(/C=C(\C#N)C(=O)Nc2ccccn2)ccc1O 14.9%
N#C/C(=C\c1cccc(O)c1)C(=O)Nc1ccc2c(c1)OCCO2 7.83%
N#C/C(=C\c1ccc2c(c1)OCCO2)C(=O)Nc1ccc(C(=O)O)cc1 8.32%
Cc1cc(C)c(OCCOCCN(C)C)c(Br)c1 12.7%
CC(C)(C)[C@@H]1C=C(C(N)=O)O[C@H](OCCCCO)C1 4.43%
CN(C(=O)CN1C(=O)NC(C)(c2cccc(Br)c2)C1=O)C1CCCCC1 (stereo not drawn) 6.93%
COc1ccc2nc(SCCOC(=O)Nc3ccc(Cl)cc3)nc(C)c2c1 9.72%
CC1=C(C(=O)NC2CC(C)(C)Cc3c2cnn3-c2cccc(F)c2)OCCO1 (stereo not drawn) -2.86%
CCC(C(=O)Nc1cc(C)nn1-c1nc(C)cc(C)n1)c1ccccc1 (stereo not drawn) 13.7%
O=C1NN(c2cccc(Br)c2)C(=O)/C1=C\c1ccc(O)cc1 14.5%
O=C1NN(c2ccccc2)C(=O)C1=Cc1ccccc1 13.7%
O=C1NN(c2ccccc2)C(=O)/C1=C\c1ccccc1 21.7%
COc1cccc(/C=C2/C(=O)NN(c3ccc(Br)cc3)C2=O)c1O 13.4%
CCC1CCCCN1C(=O)CCS(=O)(=O)c1ccc2c(c1)CCN2C(C)=O (stereo not drawn) 8.33%
CCOc1ccc(N(CC(=O)Nc2ccccc2OC)S(C)(=O)=O)cc1 9.6%
C/C(=N\NC(=O)OC(C)(C)C)c1ccccc1Br -4.8%
CCCc1cc(=O)[nH]c(SCC(=O)N2CCCCCC2)n1 2.49%
COc1ccc(N2CCN(C(=O)CCS(=O)(=O)c3cccc4nsnc34)CC2)cc1 28%
Cn1nnnc1SCC(=O)Nc1cc(S(=O)(=O)N2CCCC2)ccc1Cl 4.66%
CC(/C=N/n1c(-c2ccccc2)n[nH]c1=S)=C\c1ccco1 24.1%
CC(=C/c1ccccc1)/C=N/n1c(C)n[nH]c1=S 15.2%
CC(=C/c1ccccc1)/C=N/n1cnnc1 -1.27%
CC(/C=N/n1cnnc1)=C\c1ccccc1 3.71%
